Source: PubChem BioAssay AID1347417 (National Center for Advancing Translational Sciences (NCATS), 2020)
Hit rate of the full screen: of about 120,000 compounds, about 5,300 (4.4%) were called active. Where a call stands in place of a potency, no number is given. Inconclusive results (about 22%) are left out. Calls come from the whole dose curve; as a rule, active = well fitted inhibition curve with a large enough effect; inconclusive = small, poorly fitted or top-dose-only effect; inactive = no such curve, though single readings can be large or run the other way. The full list was thinned out, with actives kept by preference.
Potency is the fitted concentration of half-maximal effect.

Experiment: qHTS Primary assay for Inhibitors of Plasmodium falciparum Dd2 growth in vitro; note: nearly all actives have a fitted effect of over 65% in size
Details: P. falciparum Dd2 growth, SYBR Green, 72 h; series mostly up to 28.9 µM
Outline: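 Infected erythrocytes (Dd2, 0.3% parasitemia, 2.5% hematocrit final) are added to compound in RPMI-1640/Albumax II medium, grown 72 h at 37C in low oxygen, then lysed with saponin/Triton-X containing SYBR Green and read by fluorescence.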
For `O=C(NCc1ccc(F)cc1)N1CCC(n2cnnc2C2CC2)C1` (stereo not drawn), the Potency was “inactive”.
In the case of `COCCOC1CN(C2CCN(C(=O)C3CCOCC3)CC2)C12CCCCC2` (stereo not drawn), the Potency is reported as “inactive”.
For `Cc1ccc(-c2noc([C@@H]3CCCN3C(=O)c3cc(Cl)ccc3F)n2)cc1`, the Potency was “inactive”.
With `CC1=C[C@@H](CN2CCN(CCO)CC2)[C@H](C(C)C)C[C@H]1Cc1nnc(-c2ccc(C)cc2)o1` the Potency was “inactive”.
For `Cc1ccc(CN2CCCC23Cc2ccccc2CNC3=O)cc1C` (stereo not drawn), the Potency was “inactive”.
For `O=C1CO[C@H]2CN(C3CCOCC3)C[C@H]2N1c1ccccc1`, the Potency was “inactive”.
In the case of `Fc1ccc(-c2nc(Nc3cccc(Cl)c3)nc3c2COc2ccccc2-3)cc1`, the Potency is reported as 11.2 µM (active).
With `COc1ccc(-c2cc(-c3ccccc3)nc3c2COc2ccc(Cl)cc2-3)cc1` the Potency was “inactive”.
With `COc1ccc(-c2cc(-c3ccc(F)cc3)nc3c2COc2ccccc2-3)cc1` the Potency was “inactive”.
In the case of `COc1ccc(Cl)cc1C(=O)N1CCN(c2cc(C(F)(F)F)nc(C)n2)CC1`, the Potency is reported as “inactive”.
In the case of `COc1ccc(C(=O)N2CCOC3(CCN(C(=O)c4c(C)noc4C)CC3)C2)cc1`, the Potency is reported as “inactive”.
For `COCCNC(=O)c1ccc2c(c1)N=C(C)c1cc(C)ccc1S2`, the Potency was “inactive”.
With `Cc1ccc(N(CC(=O)NCC(C)c2ccccc2)S(=O)(=O)N(C)C)cc1` (stereo not drawn) the Potency was “inactive”.
In the case of `CCC1=Nc2cc(C(=O)NCC(C)c3ccccc3)ccc2Sc2ccc(C)cc21` (stereo not drawn), the Potency is reported as 11.2 µM (active).
For `CCC1=Nc2cc(C(=O)NCCCOC(C)C)ccc2Sc2ccc(C)cc21`, the Potency was 12.6 µM (active).
In the case of `CCc1ccc(Sc2cc(C(=O)NCCCOC(C)C)c3ccccc3n2)cc1`, the Potency is reported as “inactive”.
In the case of `CC1=Nc2cc(C(=O)NCc3ccc(C)cc3)ccc2Sc2ccc(Cl)cc21`, the Potency is reported as “inactive”.
With `O=C(c1ccc(OC(F)(F)F)cc1)N1CCC(n2cc(-c3nc(C4CC4)no3)nn2)C1` (stereo not drawn) the Potency was “inactive”.
In the case of `O=C(c1ccoc1)N1CCC(N2CC3CC(C2)[C@H]2CCCC(=O)N2C3)CC1` (stereo partly drawn), the Potency is reported as “inactive”.
For `Cc1ccc(Cc2ccccc2C(=O)N2C[C@@H](CN(C)CCO)[C@@H](CO)C2)cc1`, the Potency was “inactive”.
With `Cc1ccc(C(=O)N2CCC(CCC(=O)N3CCc4ccccc4C3)CC2)cc1` the Potency was “inactive”.
In the case of `Cc1ncc2n1C(=O)N(C1CCN(C(=O)c3ccc(Cl)cc3)CC1)C2`, the Potency is reported as “inactive”.
For `COCCNS(=O)(=O)c1cc(-c2nn3c(C)nnc3c3ccccc23)ccc1C`, the Potency was “inactive”.
For `Cc1ccc(Nc2nnc(-c3ccc(C)c(S(=O)(=O)N4CCCCC4)c3)c3ccccc23)cc1`, the Potency was “inactive”.
For `COC(=O)c1c(NC(=O)c2ccccc2)c2cc(NC(C)C)cnc2n1CC1CCCO1` (stereo not drawn), the Potency was “inactive”.
In the case of `Cc1ccc(-c2nnc(Nc3ccc(OCC(N)=O)cc3)c3ccccc23)cc1S(=O)(=O)NCC1CCCO1` (stereo not drawn), the Potency is reported as 1.12 µM (active).
For `Cc1ccc(-c2nnc(Nc3cccc(Br)c3)c3ccccc23)cc1S(=O)(=O)NCC1CCCO1` (stereo not drawn), the Potency was 11.2 µM (active).
In the case of `CCNS(=O)(=O)c1cc(-c2nnc(Nc3cccc(C(F)(F)F)c3)c3ccccc23)ccc1C`, the Potency is reported as “inactive”.
